# Data taken from article PMC7862700, “An all-to-all approach to the identification of sequence-specific readers for epigenetic DNA modifications on cytosine”.
# Key:
# Experiment in all cases: DAPPL (digital affinity profiling via proximity ligation, sequencing); 10 mM Tris-HCl pH 7.5, 50 mM NaCl, 1 mM DTT, 4% glycerol, room temperature, 30 min; GST-TFs on glutathione beads, 16-mer random dsDNA library, 0.1% formaldehyde crosslink after washing; high values mean tight binding
# [1] = target: T1, FLI1 (Homo sapiens, UniProt Q01543 1-452); conditions: protein: recombinant; tags: N-terminal GST; dsDNA, one strand shown
# T1 sequence: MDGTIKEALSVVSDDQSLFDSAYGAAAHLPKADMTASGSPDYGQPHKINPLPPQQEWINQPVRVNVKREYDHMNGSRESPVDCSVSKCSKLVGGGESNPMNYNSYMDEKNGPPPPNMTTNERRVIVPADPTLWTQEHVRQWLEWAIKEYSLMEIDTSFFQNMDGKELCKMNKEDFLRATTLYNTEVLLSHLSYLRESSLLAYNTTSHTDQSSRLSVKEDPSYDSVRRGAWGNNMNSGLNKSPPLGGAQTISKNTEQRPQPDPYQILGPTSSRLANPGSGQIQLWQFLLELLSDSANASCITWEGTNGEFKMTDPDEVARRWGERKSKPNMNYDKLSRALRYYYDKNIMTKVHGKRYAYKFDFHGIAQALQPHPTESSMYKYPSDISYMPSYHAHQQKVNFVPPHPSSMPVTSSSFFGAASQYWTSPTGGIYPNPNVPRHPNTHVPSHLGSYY
# Outline: (§1)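 Pools of DNA-barcoded human transcription factors, expressed in yeast as GST fusions on glutathione beads and combined with a tag-only sample, were incubated with 200 nmole of a 16-mer random double-stranded DNA library. Incubation took 30 min at room temperature in Tris/NaCl/DTT/glycerol buffer and was followed by washing, 0.1% formaldehyde crosslinking, proximity ligation (BsaI/T4 ligase, 1 h, 37 °C), PCR amplification and sequencing on an Illumina NextSeq500. Binding signal is the ratio of a hexamer's read frequency for a factor to its frequency for the tag-only sample.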
# [2] = target: T2, ELK1 (Homo sapiens, UniProt P19419 1-428); conditions: protein: recombinant; tags: N-terminal GST; dsDNA, one strand shown
# T2 sequence: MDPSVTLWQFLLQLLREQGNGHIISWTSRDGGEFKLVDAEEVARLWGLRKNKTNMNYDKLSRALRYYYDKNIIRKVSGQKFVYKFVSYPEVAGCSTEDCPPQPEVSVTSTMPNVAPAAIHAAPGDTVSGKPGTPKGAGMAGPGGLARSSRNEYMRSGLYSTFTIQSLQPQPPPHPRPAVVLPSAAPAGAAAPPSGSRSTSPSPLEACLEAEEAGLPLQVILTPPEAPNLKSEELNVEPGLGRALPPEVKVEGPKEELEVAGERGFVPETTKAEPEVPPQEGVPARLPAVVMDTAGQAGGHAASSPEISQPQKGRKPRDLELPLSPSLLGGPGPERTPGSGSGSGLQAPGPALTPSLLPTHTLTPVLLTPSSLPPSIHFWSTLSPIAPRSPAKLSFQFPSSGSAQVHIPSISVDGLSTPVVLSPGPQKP
# Outline: as §1
# [3] = target: T3, GABPA (Homo sapiens, UniProt Q06546 1-454); conditions: protein: recombinant; tags: N-terminal GST; dsDNA, one strand shown
# T3 sequence: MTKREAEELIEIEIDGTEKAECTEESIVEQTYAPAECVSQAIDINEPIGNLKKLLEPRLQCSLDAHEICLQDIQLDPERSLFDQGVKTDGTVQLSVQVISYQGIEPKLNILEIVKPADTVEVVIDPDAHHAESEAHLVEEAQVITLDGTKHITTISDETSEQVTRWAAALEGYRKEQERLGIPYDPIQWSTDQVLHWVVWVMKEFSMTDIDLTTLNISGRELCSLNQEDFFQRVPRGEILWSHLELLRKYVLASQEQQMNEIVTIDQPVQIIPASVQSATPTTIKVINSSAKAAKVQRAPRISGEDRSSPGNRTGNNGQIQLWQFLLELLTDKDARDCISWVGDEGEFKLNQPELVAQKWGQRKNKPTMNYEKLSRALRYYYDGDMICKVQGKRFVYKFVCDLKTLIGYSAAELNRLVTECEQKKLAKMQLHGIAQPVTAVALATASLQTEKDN
# Outline: as §1
# [4] = target: T4, ERG (Homo sapiens, UniProt P11308 1-479); conditions: protein: recombinant; tags: N-terminal GST; dsDNA, one strand shown
# T4 sequence: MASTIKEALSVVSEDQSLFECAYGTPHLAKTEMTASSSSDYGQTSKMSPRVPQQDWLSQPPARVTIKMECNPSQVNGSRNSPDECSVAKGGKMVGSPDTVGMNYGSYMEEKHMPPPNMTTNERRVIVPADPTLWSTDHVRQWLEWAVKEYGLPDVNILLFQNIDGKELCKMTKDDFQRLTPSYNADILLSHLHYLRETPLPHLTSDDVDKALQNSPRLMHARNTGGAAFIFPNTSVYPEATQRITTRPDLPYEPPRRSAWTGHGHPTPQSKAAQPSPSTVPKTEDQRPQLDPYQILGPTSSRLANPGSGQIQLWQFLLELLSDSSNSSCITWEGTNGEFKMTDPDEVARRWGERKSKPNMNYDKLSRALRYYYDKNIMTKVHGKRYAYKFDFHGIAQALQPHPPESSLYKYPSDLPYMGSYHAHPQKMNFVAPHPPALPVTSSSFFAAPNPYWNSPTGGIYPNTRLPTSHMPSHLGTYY
# Outline: as §1
# [5] = target: ELF1 (Homo sapiens, UniProt P32519 1-619); conditions: protein: recombinant; tags: N-terminal GST; dsDNA, one strand shown
# Outline: as §1
# [6] = target: T5, EHF (Homo sapiens, UniProt Q9NZC4 1-300); conditions: protein: recombinant; tags: N-terminal GST; dsDNA, one strand shown
# T5 sequence: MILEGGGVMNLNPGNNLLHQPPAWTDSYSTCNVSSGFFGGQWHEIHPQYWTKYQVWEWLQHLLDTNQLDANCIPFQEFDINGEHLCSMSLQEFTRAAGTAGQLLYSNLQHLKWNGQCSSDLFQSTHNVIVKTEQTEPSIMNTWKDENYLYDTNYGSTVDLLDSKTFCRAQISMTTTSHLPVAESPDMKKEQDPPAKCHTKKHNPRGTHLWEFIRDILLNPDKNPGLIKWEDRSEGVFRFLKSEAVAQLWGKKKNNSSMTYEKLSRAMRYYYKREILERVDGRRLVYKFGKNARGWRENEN
# Outline: as §1
# [7] = target: SPI1 (Homo sapiens, UniProt P17947 1-270); conditions: protein: recombinant; tags: N-terminal GST; dsDNA, one strand shown
# Outline: as §1
# [8] = target: SPIB (Homo sapiens, UniProt Q01892 1-262); conditions: protein: recombinant; tags: N-terminal GST; dsDNA, one strand shown
# Outline: as §1
# [9] = target: T6, ELK3 (Homo sapiens, UniProt P41970 1-407); conditions: protein: recombinant; tags: N-terminal GST; dsDNA, one strand shown
# T6 sequence: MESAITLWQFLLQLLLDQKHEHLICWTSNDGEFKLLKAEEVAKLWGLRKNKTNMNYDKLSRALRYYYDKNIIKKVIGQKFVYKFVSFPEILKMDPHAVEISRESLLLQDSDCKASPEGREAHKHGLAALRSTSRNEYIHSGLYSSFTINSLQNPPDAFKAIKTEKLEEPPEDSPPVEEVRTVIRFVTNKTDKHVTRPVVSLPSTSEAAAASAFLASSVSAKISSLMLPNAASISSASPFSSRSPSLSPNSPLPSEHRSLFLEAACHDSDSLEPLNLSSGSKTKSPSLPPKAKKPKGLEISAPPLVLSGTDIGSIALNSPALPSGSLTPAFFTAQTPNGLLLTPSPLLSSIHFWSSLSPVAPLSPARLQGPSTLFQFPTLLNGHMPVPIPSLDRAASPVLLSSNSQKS
# Outline: as §1
# [10] = target: T7, FEV (Homo sapiens, UniProt Q99581 1-238); conditions: protein: recombinant; tags: N-terminal GST; dsDNA, one strand shown
# T7 sequence: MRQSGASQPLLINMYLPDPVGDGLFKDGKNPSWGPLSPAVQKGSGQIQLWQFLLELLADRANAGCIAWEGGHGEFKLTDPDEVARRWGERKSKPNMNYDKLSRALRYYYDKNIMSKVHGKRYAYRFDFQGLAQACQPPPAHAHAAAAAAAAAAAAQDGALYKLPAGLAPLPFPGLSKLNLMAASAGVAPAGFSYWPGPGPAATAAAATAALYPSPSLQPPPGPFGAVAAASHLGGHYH
# Outline: as §1
# [11] = target: ETV5 (Homo sapiens, UniProt P41161 1-510); conditions: protein: recombinant; tags: N-terminal GST; dsDNA, one strand shown
# Outline: as §1
# [12] = target: HSF1 (Homo sapiens, UniProt Q00613 1-529); conditions: protein: recombinant; tags: N-terminal GST; chain copies: 3; dsDNA, one strand shown
# Outline: as §1
# [13] = target: T8, SPIC (Homo sapiens, UniProt Q8N5J4 1-248); conditions: protein: recombinant; tags: N-terminal GST; dsDNA, one strand shown
# T8 sequence: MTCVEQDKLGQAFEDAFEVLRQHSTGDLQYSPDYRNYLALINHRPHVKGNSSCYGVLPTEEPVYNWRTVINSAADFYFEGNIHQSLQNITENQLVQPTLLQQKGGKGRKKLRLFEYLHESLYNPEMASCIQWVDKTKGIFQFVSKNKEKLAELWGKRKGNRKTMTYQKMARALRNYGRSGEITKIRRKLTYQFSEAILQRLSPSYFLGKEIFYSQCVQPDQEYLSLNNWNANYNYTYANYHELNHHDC
# Outline: as §1
# [14] = target: ELF4 (Homo sapiens, UniProt Q99607 1-663); conditions: protein: recombinant; tags: N-terminal GST; dsDNA, one strand shown
# Outline: as §1
# [15] = target: T9, ELK4 (Homo sapiens, UniProt P28324-2 1-405); conditions: protein: recombinant; tags: N-terminal GST; dsDNA, one strand shown
# T9 sequence: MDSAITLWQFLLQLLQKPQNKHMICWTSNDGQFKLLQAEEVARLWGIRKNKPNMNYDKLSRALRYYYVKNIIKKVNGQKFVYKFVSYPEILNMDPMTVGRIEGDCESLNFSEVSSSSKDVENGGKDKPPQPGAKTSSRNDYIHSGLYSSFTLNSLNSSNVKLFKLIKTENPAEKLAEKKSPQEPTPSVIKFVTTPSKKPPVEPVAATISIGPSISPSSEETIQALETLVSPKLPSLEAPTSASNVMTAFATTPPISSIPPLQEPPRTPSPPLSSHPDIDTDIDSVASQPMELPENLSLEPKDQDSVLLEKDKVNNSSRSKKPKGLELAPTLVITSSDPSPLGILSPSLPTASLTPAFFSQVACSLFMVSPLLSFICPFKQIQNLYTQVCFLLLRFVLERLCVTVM
# Outline: as §1
# [16] = target: T10, ETV2 (Homo sapiens, UniProt O00321 1-342); conditions: protein: recombinant; tags: N-terminal GST; dsDNA, one strand shown
# T10 sequence: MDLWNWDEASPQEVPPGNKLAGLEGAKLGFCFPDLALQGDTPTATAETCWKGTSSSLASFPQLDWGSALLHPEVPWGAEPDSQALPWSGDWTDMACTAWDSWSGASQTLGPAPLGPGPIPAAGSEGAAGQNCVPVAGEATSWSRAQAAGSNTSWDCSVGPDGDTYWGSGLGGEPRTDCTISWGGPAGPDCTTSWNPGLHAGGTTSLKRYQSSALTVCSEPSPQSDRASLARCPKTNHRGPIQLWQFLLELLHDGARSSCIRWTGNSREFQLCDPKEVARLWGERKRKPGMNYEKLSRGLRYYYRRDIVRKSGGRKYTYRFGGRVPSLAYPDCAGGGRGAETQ
# Outline: as §1
# [17] = target: T11, ELF3 (Homo sapiens, UniProt P78545 1-371); conditions: protein: recombinant; tags: N-terminal GST; dsDNA, one strand shown
# T11 sequence: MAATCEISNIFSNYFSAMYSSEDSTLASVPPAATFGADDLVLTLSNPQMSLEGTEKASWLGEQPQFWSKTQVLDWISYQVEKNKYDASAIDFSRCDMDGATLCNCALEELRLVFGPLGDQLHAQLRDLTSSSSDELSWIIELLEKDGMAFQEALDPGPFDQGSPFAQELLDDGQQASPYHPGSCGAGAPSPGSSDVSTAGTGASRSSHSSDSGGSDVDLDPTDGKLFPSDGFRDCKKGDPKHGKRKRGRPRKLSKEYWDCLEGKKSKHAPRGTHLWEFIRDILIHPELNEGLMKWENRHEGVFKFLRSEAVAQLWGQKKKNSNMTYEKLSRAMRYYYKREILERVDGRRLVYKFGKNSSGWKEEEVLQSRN
# Outline: as §1
# [18] = target: CRX (Homo sapiens, UniProt O43186 1-299); conditions: protein: recombinant; tags: N-terminal GST; dsDNA, one strand shown
# Outline: as §1
# [19] = target: ETV1 (Homo sapiens, UniProt P50549 1-477); conditions: protein: recombinant; tags: N-terminal GST; dsDNA, one strand shown
# Outline: as §1
# Chain of CRX (O43186 whole entry): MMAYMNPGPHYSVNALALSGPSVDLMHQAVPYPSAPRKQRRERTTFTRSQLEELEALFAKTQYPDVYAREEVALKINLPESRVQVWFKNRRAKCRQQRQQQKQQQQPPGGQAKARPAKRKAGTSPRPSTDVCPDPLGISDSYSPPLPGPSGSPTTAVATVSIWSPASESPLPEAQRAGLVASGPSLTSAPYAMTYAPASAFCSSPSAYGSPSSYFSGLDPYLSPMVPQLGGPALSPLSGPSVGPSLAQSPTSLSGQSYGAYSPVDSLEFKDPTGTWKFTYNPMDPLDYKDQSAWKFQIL
# Chain of ETV1 (P50549 whole entry): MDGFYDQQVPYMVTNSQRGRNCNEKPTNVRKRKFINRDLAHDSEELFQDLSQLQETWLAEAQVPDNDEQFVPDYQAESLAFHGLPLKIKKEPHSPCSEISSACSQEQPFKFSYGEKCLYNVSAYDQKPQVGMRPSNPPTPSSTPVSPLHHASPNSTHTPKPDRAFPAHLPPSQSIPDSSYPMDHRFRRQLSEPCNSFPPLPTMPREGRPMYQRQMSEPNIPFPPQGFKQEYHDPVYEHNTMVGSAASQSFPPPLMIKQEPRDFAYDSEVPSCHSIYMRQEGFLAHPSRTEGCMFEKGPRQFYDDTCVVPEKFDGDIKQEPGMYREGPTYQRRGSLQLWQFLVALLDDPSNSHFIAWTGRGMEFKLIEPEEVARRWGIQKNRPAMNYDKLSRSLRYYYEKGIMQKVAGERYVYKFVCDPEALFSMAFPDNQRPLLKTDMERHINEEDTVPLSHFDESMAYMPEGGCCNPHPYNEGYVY
# Chain of ELF1 (P32519 whole entry): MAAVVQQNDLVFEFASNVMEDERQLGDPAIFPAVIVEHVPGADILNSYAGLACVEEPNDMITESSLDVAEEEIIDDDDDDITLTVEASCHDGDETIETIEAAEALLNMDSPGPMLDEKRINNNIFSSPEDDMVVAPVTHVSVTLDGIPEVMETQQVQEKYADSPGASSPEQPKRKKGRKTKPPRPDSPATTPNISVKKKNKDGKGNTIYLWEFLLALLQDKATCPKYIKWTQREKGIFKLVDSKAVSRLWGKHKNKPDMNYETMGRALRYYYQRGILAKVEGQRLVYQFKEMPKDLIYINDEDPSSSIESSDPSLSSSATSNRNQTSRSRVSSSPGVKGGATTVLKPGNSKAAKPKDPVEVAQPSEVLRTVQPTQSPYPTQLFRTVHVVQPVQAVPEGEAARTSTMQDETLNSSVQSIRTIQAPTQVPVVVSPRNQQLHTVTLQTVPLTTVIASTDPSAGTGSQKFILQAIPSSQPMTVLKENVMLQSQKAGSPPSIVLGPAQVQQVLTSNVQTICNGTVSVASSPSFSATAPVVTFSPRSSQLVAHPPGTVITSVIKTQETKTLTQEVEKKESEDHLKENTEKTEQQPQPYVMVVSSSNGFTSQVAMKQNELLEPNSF
# Chain of ELF4 (Q99607 whole entry): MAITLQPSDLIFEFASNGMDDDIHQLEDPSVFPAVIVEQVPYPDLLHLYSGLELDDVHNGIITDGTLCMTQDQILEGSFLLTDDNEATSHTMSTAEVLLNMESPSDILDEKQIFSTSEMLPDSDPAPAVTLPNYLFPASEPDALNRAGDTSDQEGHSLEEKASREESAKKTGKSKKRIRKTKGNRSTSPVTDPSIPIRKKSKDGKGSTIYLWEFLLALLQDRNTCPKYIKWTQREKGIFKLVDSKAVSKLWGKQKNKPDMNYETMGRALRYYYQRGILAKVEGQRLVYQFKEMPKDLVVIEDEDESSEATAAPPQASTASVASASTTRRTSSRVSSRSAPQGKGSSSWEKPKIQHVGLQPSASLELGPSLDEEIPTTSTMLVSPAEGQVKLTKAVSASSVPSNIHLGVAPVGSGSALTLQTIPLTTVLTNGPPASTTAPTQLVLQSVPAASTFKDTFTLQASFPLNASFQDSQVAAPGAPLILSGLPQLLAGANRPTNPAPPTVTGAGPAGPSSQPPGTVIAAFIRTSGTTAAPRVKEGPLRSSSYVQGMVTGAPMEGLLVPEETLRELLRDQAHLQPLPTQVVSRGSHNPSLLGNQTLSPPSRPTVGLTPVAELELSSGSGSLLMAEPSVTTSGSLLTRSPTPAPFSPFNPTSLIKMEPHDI
# Chain of SPIB (Q01892 whole entry): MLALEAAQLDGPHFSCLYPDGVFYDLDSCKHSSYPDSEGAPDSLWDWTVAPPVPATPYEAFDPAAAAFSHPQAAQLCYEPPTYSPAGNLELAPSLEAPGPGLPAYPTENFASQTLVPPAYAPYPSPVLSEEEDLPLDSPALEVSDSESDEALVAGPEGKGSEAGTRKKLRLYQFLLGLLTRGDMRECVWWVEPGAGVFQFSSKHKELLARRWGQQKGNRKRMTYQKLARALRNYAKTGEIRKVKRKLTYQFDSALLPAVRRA
# Chain of ETV5 (P41161 whole entry): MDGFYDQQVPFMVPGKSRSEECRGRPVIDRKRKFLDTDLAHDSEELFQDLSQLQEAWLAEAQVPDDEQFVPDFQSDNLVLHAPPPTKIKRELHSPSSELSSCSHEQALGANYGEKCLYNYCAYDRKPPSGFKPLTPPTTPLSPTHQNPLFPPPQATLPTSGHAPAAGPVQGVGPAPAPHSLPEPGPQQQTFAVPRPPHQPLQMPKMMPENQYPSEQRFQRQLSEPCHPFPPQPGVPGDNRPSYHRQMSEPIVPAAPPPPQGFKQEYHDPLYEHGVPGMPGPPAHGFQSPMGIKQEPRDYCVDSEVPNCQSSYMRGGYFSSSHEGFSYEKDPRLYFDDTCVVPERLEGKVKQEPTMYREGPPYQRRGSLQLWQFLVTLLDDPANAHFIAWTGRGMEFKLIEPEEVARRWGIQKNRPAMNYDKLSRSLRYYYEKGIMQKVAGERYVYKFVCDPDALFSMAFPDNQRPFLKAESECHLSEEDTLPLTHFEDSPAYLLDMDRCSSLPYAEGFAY
# Chain of HSF1 (Q00613 whole entry): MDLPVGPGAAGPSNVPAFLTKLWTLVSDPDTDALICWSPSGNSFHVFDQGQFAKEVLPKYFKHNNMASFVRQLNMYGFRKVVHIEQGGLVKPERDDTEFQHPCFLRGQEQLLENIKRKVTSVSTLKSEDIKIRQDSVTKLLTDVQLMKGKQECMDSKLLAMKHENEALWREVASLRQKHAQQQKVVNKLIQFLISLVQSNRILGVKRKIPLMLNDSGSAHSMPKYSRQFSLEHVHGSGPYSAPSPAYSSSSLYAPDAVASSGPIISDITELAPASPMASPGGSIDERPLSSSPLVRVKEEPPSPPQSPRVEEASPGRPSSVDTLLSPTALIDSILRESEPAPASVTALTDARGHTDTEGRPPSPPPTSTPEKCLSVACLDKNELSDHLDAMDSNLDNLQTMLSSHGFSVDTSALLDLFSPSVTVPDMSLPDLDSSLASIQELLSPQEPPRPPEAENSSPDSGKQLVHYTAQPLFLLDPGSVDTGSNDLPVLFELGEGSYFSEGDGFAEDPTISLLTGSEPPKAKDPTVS
sequence,measurement,setting,value
TTTCCT,binding signal,[1],"2.49 fold enrichment (6-mer frequency, TF over GST control)"
same,binding signal,[2],"2.32 fold enrichment (6-mer frequency, TF over GST control)"
same,binding signal,[3],"2.32 fold enrichment (6-mer frequency, TF over GST control)"
same,binding signal,[4],"2.72 fold enrichment (6-mer frequency, TF over GST control)"
same,binding signal,[5],"2.19 fold enrichment (6-mer frequency, TF over GST control)"
same,binding signal,[6],"2.4 fold enrichment (6-mer frequency, TF over GST control)"
same,binding signal,[7],"2.33 fold enrichment (6-mer frequency, TF over GST control)"
same,binding signal,[8],"2.52 fold enrichment (6-mer frequency, TF over GST control)"
same,binding signal,[9],"2.53 fold enrichment (6-mer frequency, TF over GST control)"
same,binding signal,[10],"2.34 fold enrichment (6-mer frequency, TF over GST control)"
same,binding signal,[11],"2.73 fold enrichment (6-mer frequency, TF over GST control)"
same,binding signal,[12],"1.73 fold enrichment (6-mer frequency, TF over GST control)"
same,binding signal,[13],"2.42 fold enrichment (6-mer frequency, TF over GST control)"
same,binding signal,[14],"2.19 fold enrichment (6-mer frequency, TF over GST control)"
same,binding signal,[15],"2.04 fold enrichment (6-mer frequency, TF over GST control)"
same,binding signal,[16],"2.49 fold enrichment (6-mer frequency, TF over GST control)"
same,binding signal,[17],"2.44 fold enrichment (6-mer frequency, TF over GST control)"
same,binding signal,[18],"1.56 fold enrichment (6-mer frequency, TF over GST control)"
same,binding signal,[19],"2.43 fold enrichment (6-mer frequency, TF over GST control)"
